Inconclusive results are not listed. Activity calls are given as the source filed them. Unless noted, calls follow the shape of the dose curve; as a rule, active = well fitted curve in the direction sought with a large enough effect in the repeat runs; inconclusive = weak or mixed curves; inactive = no such curve, though single readings can be large; an effect the other way counts as inactive or inconclusive. Non-standard residues stand in square brackets, D forms with d. Residues, ends and D or L forms follow the SMILES beside them. *: point of attachment. Sta = CC(C)C[C@H](N)[C@@H](O)CC(=O)O; Isovaleryl = CC(C)CC(=O)*
Experiments:
[1] = target: Peroxisome proliferator-activated receptor delta (Homo sapiens) (UniProt Q03181); experiment: qHTS assay to identify small molecule agonists of the peroxisome proliferator-activated receptor delta (PPARd) signaling pathway (AID 743212; calls by dose curve)
How it was run: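 Cells expressing a UAS-driven beta-lactamase reporter (PPARd-bla HEK293H) were given test compounds after a 5 h settle and kept at 37 C. Reporter activity was then measured as FRET fluorescence using LiveBLAzer B/G substrate.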

[2] = qHTS assay to identify small molecule antagonists of the peroxisome proliferator-activated receptor delta (PPARd) signaling pathway - cell viability counter screen (AID 743213); also: nearly all actives have a fitted effect of over 50% in size
How it was run: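 Viability counter-screen, qHTS format: PPARd-bla HEK293H, L165041 300 nM final, 17 h compound exposure at 37 C, CellTiter-Glo luminescence after 30 min RT.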

[3] = target: Peroxisome proliferator-activated receptor delta (Homo sapiens) (UniProt Q03181); experiment: qHTS assay to identify small molecule antagonists of the peroxisome proliferator-activated receptor delta (PPARd) signaling pathway (AID 743215; active = well fitted inhibition curve with a large enough effect in the signal ratio in the repeat runs, not every such curve was filed as active; the % refers to the signal ratio;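 also: cells stimulated with agonist L165041 at 300 nM final during compound exposure; series mostly up to about 62 µM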)
How it was run: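 Fluorescence from cleaved LiveBLAzer B/G FRET substrate (2 h, room temperature) reports PPARd-driven beta-lactamase in HEK293H UAS-bla cells. Cells had been treated 17 h at 37 C with compound plus 300 nM final L165041.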

[4] = qHTS assay to identify small molecule agonists of the farnesoid-X-receptor (FXR) signaling pathway - cell viability counter screen (AID 743218); also: nearly all actives have a fitted effect of over 45% in size
How it was run: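 Readout: CellTiter-Glo luminescence, 30 min RT, multiplexed after the FXR-bla FRET reading. HEK 293T FXR-UAS-bla cells received compound 5 h post-plating and were incubated 16 h at 37 C.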

[5] = qHTS assay to identify small molecule antagonists of the farnesoid-X-receptor (FXR) signaling pathway - cell viability counter screen (AID 743221; active = well fitted cell-killing curve with a large enough effect in the repeat runs, not every such curve was filed as active; also: nearly all actives have a fitted effect of over 50% in size)
How it was run: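 Luminescence from CellTiter-Glo measures cytotoxicity in GeneBLAzer FXR-UAS-bla HEK 293T cells. Cells were exposed to compounds with 50 uM chenodeoxycholic acid (final) for 16 h at 37 C, in wells also used for the reporter readout.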

[6] = target: Vitamin D3 receptor (Homo sapiens) (UniProt P11473); experiment: qHTS assay to identify small molecule agonists of the vitamin D receptor (VDR) signaling pathway (AID 743222; calls by dose curve)
How it was run: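 Following 4 h attachment at 37C, VDR-bla cells (2,000 per well) received DMSO-dissolved compounds or controls. After 16 h incubation, LiveBLAzer B/G FRET substrate was added and fluorescence read 2 h later at room temperature.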

[7] = target: Vitamin D3 receptor (Homo sapiens) (UniProt P11473); experiment: qHTS assay to identify small molecule antagonists of the vitamin D receptor (VDR) signaling pathway (AID 743223; active = well fitted inhibition curve with a large enough effect in the signal ratio in the repeat runs, not every such curve was filed as active; the % refers to the signal ratio)
How it was run: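 Antagonist mode uses 1alpha,25-dihydroxyvitamin D3 at 3 nM final as stimulus. VDR-bla cells receive compounds in DMSO, incubate 16 h at 37C, then a beta-lactamase FRET substrate for 2 h at room temperature before fluorescence measurement.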

[8] = qHTS assay to identify small molecule agonists of the vitamin D receptor (VDR) signaling pathway - cell viability counter screen (AID 743224); also: series mostly up to about 63 µM; nearly all actives have a fitted effect of over 50% in size
How it was run: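 In parallel with the bla FRET readout, cytotoxicity toward VDR-bla cells after 16 h compound exposure was assessed by CellTiter-Glo, with luminescence recorded after a 30 min room-temperature incubation.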

[9] = target: Bile acid receptor (Homo sapiens) (UniProt Q96RI1); experiment: qHTS assay to identify small molecule antagonists of the farnesoid-X-receptor (FXR) signaling pathway (AID 743217; active = well fitted inhibition curve with a large enough effect in the signal ratio in the repeat runs, not every such curve was filed as active; the % refers to the signal ratio)
How it was run: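 FRET fluorescence after 2 h room-temperature LiveBLAzer loading gives the readout. Prior step: FXR-bla HEK 293T cells, seeded and incubated 5 h, received test compounds plus 50 uM final CDCA for 16 h at 37 °C.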

[10] = target: Bile acid receptor (Homo sapiens) (UniProt Q96RI1); experiment: qHTS assay to identify small molecule agonists of the farnesoid-X-receptor (FXR) signaling pathway (AID 743220; active = well fitted activation curve with a large enough effect in the signal ratio in the repeat runs, not every such curve was filed as active; the % refers to the signal ratio)
How it was run: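 FXR-UAS-bla HEK 293T cells carrying a UAS-driven beta-lactamase reporter were plated for 5 h at 37C/5% CO2, then exposed to DMSO-dissolved Tox21 10K compounds for 16 h at 37C. A LiveBLAzer B/G FRET substrate was loaded for 2 h at room temperature before fluorescence reading.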

Measured: outcome

Chain of Bile acid receptor (Homo sapiens) (Q96RI1 whole entry, looked up): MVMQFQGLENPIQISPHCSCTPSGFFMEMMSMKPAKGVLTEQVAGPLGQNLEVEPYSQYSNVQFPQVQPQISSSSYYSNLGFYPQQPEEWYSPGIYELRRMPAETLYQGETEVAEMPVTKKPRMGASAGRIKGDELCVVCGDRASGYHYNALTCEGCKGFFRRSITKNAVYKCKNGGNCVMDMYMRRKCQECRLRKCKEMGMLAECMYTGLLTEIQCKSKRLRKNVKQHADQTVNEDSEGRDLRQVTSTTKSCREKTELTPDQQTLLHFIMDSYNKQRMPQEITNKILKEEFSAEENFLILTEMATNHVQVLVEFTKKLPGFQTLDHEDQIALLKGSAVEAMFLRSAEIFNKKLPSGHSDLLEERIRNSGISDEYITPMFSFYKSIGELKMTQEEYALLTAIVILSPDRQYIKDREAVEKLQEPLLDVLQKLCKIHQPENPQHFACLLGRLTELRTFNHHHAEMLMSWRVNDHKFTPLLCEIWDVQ
Chain of Peroxisome proliferator-activated receptor delta (Homo sapiens) (Q03181 whole entry, looked up): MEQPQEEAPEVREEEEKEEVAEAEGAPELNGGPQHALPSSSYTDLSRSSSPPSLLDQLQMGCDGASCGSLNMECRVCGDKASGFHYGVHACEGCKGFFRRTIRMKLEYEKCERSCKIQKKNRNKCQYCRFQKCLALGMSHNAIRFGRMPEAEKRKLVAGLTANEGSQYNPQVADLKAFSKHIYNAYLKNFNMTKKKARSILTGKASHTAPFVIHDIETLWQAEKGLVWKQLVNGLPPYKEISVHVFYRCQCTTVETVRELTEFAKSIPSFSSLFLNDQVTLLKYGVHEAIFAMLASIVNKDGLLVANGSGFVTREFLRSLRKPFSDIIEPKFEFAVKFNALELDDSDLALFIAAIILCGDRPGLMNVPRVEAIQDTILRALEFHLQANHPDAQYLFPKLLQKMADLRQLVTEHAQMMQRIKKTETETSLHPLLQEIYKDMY
Chain of Vitamin D3 receptor (Homo sapiens) (P11473 whole entry, looked up): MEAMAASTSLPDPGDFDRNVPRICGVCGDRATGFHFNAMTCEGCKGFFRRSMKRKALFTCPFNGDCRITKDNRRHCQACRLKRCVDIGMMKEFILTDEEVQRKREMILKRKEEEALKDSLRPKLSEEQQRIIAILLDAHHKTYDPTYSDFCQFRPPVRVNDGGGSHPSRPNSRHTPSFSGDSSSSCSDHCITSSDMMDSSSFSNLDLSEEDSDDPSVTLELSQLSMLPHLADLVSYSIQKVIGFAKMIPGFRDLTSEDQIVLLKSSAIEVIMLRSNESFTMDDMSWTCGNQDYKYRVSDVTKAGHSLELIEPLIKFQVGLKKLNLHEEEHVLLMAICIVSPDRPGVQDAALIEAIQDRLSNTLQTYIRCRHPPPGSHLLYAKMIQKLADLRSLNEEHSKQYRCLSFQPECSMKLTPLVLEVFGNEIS

Cc1ccc(Br)cc1
not listed: [9] | [10]
inactive: all other assays above

CCOC(=O)CC(C(C)=O)C(C)=O
not listed: [9] | [10]
inactive: all other assays above

COc1cc2nc(N3CCN(C(=O)C4CCCO4)CC3)nc(N)c2cc1OC (stereo not given)
inactive: [1] | [2] | [3] | [4] | [5]

N=C(N)N
inactive: [1] | [2] | [3] | [4] | [5]

CC(C)CC(=O)N[C@H](C(=O)N[C@H](C(=O)N[C@@H](CC(C)C)[C@@H](O)CC(=O)N[C@@H](C)C(=O)N[C@@H](CC(C)C)[C@@H](O)CC(=O)O)C(C)C)C(C)C (Isovaleryl-VV[Sta]A[Sta]-OH)
not listed: [9] | [10]
inactive: all other assays above

CCCCS
not listed: [9] | [10]
inactive: all other assays above

CCOC(=O)c1ccc(N(C)C)cc1
not listed: [9] | [10]
inactive: all other assays above

COC(=O)c1c(C)cc(O)c(C)c1O
not listed: [9] | [10]
inactive: all other assays above

COC(=O)C(c1ccccc1Cl)N1CCc2sccc2C1 (stereo not given)
not listed: [9] | [10]
inactive: all other assays above

CC/C=C\CCCCCCCCCCOC(C)=O
not listed: [9] | [10]
inactive: all other assays above

CCCCN=C(N)N=C(N)N
inactive: [1] | [2] | [3] | [5] | [8]

CCCCCC(=O)CC
not listed: [3]
inactive: all other assays above

N[C@H]1C(O)O[C@H](CO)[C@@H](O)[C@@H]1O (stereo not given in full)
not listed: [4] | [9] | [10]
inactive: all other assays above

Cc1ccc(O)c(C(=O)c2ccccc2)c1
not listed: [7] | [9] | [10]
inactive: all other assays above

CC(=O)OC1CCC(C(C)(C)C)CC1 (stereo not given)
not listed: [7] | [9] | [10]
inactive: all other assays above

CC(C)(C)c1ccc(C(=O)CCCCl)cc1
not listed: [6] | [9] | [10]
inactive: all other assays above

CN(C)c1ccncc1
not listed: [6] | [9] | [10]
inactive: all other assays above

CN1C(CCl)Nc2cc(Cl)c(S(N)(=O)=O)cc2S1(=O)=O (stereo not given)
not listed: [6] | [9] | [10]
inactive: all other assays above

NNC(=O)CCCCC(=O)NN
not listed: [3]
inactive: all other assays above

C=COCCCCO
inactive: [1] | [2] | [3] | [4] | [5] | [8]

NC(=O)CC[C@@H](N)C(=O)O
not listed: [6] | [9] | [10]
inactive: all other assays above

CNC(=O)c1c(I)c(NC(C)=O)c(I)c(C(=O)O)c1I
inactive: [1] | [2] | [3] | [4] | [5] | [8]

Nc1ccc(C(=O)NCC(=O)O)cc1
not listed: [6] | [9] | [10]
inactive: all other assays above

CNC(C)=O
not listed: [6] | [9] | [10]
inactive: all other assays above

C=C(C)C(=O)OCCCC
inactive: [1] | [2] | [3] | [4] | [5] | [8]

CC(CN1CC(=O)NC(=O)C1)N1CC(=O)NC(=O)C1 (stereo not given)
not listed: [7] | [9] | [10]
inactive: all other assays above

O=C[C@@H](O)[C@H](O)[C@H](O)CO
inactive: [1] | [2] | [3] | [4] | [5] | [8]

O=S(=O)(O)c1cc(I)c(O)c2ncccc12
inactive: [1] | [2] | [3] | [4] | [5] | [8]

CCCCCCCOC(C)=O
inactive: [1] | [2] | [3] | [5] | [8]

CC(C)C(C)C
inactive: [1] | [2] | [3] | [4] | [5] | [8]

Cc1cc(N)no1
not listed: [6] | [9] | [10]
inactive: all other assays above
